The list is not random: actives were taken first. Their share in the collection is about 2.1%.
PD-1 reverse act – activators reversing PD-1 mediated T-cell inhibition. primary human CD4 T cells, PD-L1 beads, CellTiter-Glo 96 h. activation, % (test concentration not listed). 29,000 tested, under 10 active; call rule not given here;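 also: 0% = median vehicle wells and 100% = positive control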
YB-1 expression – YB-1 expression inhibition. U2OS, qRT-PCR YB-1 vs CDIP delta delta Cp, 16 h; active compounds read high; zero = DMSO, each unit about twofold. delta delta Cp (YB-1 minus CDIP) (concentration not given with the values). 30,000 compounds, 0.37% hits;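 active = delta delta Cp rounded down to an integer at or above 3, about 3 SD of DMSO wells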;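 also: higher means less YB-1 transcript or more CDIP transcript relative to DMSO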
ROS inducer – raises reactive oxygen species in U2OS cancer cells. U2OS ROS induction, H2DCF-DA fluorescence. ROS induction (% of piperlongumine), % at 10 µM. 46,000 compounds, 2% hits; in the data active = ROS induction above about 79%, passing the limit was not always enough;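 also: 0% = DMSO vehicle median and 100% = reference compound median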
The depositor's hits bear a star; . = no result given.

SMILES | PD-1 reverse act | YB-1 expression | ROS inducer
CNC[C@@H]1Oc2ccc(NC(=O)CCN3CCOCC3)cc2CC(=O)N([C@@H](C)CO)C[C@@H]1C | . | 0.19 | -8
Cc1ccc(-c2nnc(N3CCOCC3)c3ccccc23)cc1S(=O)(=O)NC(C)(C)CO | . | . | -7
C[C@H]1CN([C@@H](C)CO)C(=O)Cc2cc(NC(=O)Cc3ccccc3)ccc2O[C@@H]1CN(C)CC1CCCCC1 | -1 | 0.032 | 108*
COC(=O)C[C@H]1C(C)(C)[C@@H](OC(C)=O)[C@@H]2CC3=C4CC(=O)O[C@@H](c5ccoc5)[C@]4(C)CCC3[C@@]1(C)C2=O (some centres undefined) | . | -0.096 | 20
C=C1C(=O)O[C@H]2C1CCC(C)=C1C(=O)C=C(C)[C@@]12O (some centres undefined) | -5 | 0.18 | 69
C[C@@H]1CN([C@@H](C)CO)C(=O)c2cccc(NS(C)(=O)=O)c2O[C@@H]1CN(C)Cc1ccc(Oc2ccccc2)cc1 | -1 | -0.034 | 36
COC(=O)C1=C(C)NC(=O)NC1c1ccccc1OCC(=O)Nc1ccc(C)cc1 (centres undefined) | -1 | . | 0
COc1cccc(NC(=O)N(C)C[C@@H]2OCc3cn(nn3)CCCC(=O)N([C@H](C)CO)C[C@H]2C)c1 | . | -0.23 | 108*
C[C@@H]1CCCCO[C@@H](CN(C)C(=O)Nc2ccc(F)cc2)[C@@H](C)CN([C@H](C)CO)C(=O)c2cc(NC(=O)CCC(F)(F)F)ccc2O1 | 0 | -0.03 | 140*
CCn1c2ccccc2c2cc(/C=N/NC(=O)c3ccccn3)ccc21 | . | -0.2 | -1
C[C@H]1CN([C@@H](C)CO)C(=O)Cc2cc(NC(=O)Cc3cn(C)c4ccccc34)ccc2O[C@H]1CN(C)Cc1ccc(Oc2ccccc2)cc1 | -2 | 0.014 | 0
C[C@@H]1CN([C@H](C)CO)C(=O)Cc2cc(NC(=O)Cn3cnnn3)ccc2O[C@@H]1CN(C)Cc1ccc(C(F)(F)F)cc1 | . | 0.14 | 87*
COc1ccc(S(=O)(=O)Nc2cccc3c2O[C@H](CN(C)Cc2ccc(Oc4ccccc4)cc2)[C@H](C)CN([C@@H](C)CO)C3=O)cc1 | -2 | 0.43 | 110*
Cc1ccc(S(=O)(=O)Nc2ccc3c(c2)C(=O)N([C@@H](C)CO)C[C@H](C)[C@@H](CN(C)C(=O)Nc2ccccc2)O3)cc1 | 0 | -0.42 | 109*
COCCOC(=O)N1C(=O)[C@@]2(c3ccccc31)[C@H](c1ccccc1OCCO)N1[C@H](c3ccccc3)[C@H](c3ccccc3)OC(=O)[C@H]1[C@@H]2C(=O)N1CCc2cc(OC)c(OC)cc2C1 | . | 0.23 | 214*
Cc1nc(-c2ccccc2)sc1C(=O)C1C(=O)C(=O)N(CCCN2CCOCC2)C1c1cccs1 (centres undefined) | 2 | . | 115*
Cc1ccc(S(=O)(=O)N(C)C[C@@H]2Oc3ccc(NC(=O)Nc4ccccc4)cc3CC(=O)N([C@H](C)CO)C[C@@H]2C)cc1 | . | -0.059 | 5
CCc1ccc(NC(=O)Cn2cc(S(=O)(=O)c3ccccc3)c(=O)c3ccccc32)cc1 | . | . | 35
CCOC(=O)c1cnc2ccc(OCC)cc2c1N1CCN(c2ccccc2)CC1 | -1 | 0.49 | 128*
O=C(NCC1CC1)c1ccccc1NS(=O)(=O)c1ccc(F)cc1F | . | . | -5
Cc1ccccc1CNC(=O)c1c(C)nc2ccccn2c1=O | . | . | -13
C[C@H](CO)N1C[C@H](C)[C@@H](CN(C)C(=O)Nc2ccc3c(c2)OCO3)Oc2c(NS(=O)(=O)c3ccccc3)cccc2C1=O | -1 | 0.093 | -4
COc1ccc(CN(C)C[C@H]2Oc3c(NS(=O)(=O)c4c(C)noc4C)cccc3C(=O)N([C@H](C)CO)C[C@H]2C)cc1 | . | -0.61 | -3
C=C(C)C(O)C(O)c1c(OC)ccc2ccc(=O)oc12 (centres undefined) | 0 | 1.4 | 26
O=C(CN1CC(=O)Oc2ccccc21)Nc1ccc(O)cc1 | -4 | 0.18 | -10
SMILES | PD-1 reverse act | YB-1 expression | ROS inducer
COc1ccc(NC(=O)N(C)C[C@@H]2OCCCC[C@@H](C)Oc3ccc(NC(=O)Nc4cccc5ccccc45)cc3C(=O)N([C@H](C)CO)C[C@@H]2C)cc1 | -1 | 0.18 | 33
O=S(=O)(CCc1ccncc1)c1ccccc1 | 0 | 0.32 | 13
COc1ccc(S(=O)(=O)Nc2cccc3c2O[C@H](CN(C)Cc2ccc(-c4ccccc4)cc2)[C@H](C)CN([C@H](C)CO)C3=O)cc1 | -2 | -0.095 | 96*
CCc1cccc(C)c1NC(=O)c1ccc(C(=O)Nc2c(C)cccc2CC)cc1 | . | . | -8
Nc1cc(C(F)(F)F)ccc1Oc1ccc(C2CCCCC2)cc1 | -5 | -0.58 | -3
Nc1ncnc2c1cnn2-c1ccccc1 | -1 | 3.9* | 35
CC1CCc2sc(NC(=O)C(Cc3ccccc3)Cc3ccccc3)c(C#N)c2C1 (centres undefined) | -1 | -0.078 | 1
COc1ccc(S(=O)(=O)Nc2ccc3c(c2)C(=O)N([C@H](C)CO)C[C@H](C)[C@@H](CN(C)S(C)(=O)=O)O3)cc1 | 1 | 16* | 2
COc1ccc(-c2cc3cc(OC)c(OC)cc3c(Cc3ccccc3)n2)cc1 | -1 | -0.093 | 155*
Cc1cc(OCC(=O)Nc2c(C)ccc3nsnc23)ccc1Cl | . | . | -12
COc1ccc(S(=O)(=O)Nc2ccc3c(c2)C(=O)N([C@H](C)CO)C[C@H](C)[C@H](CN(C)S(=O)(=O)c2ccc(OC)cc2)O3)cc1 | 1 | -0.18 | 15
Cc1ccc(S(=O)(=O)N(C)C[C@H]2Oc3ccc(NC(=O)Nc4ccc(C(F)(F)F)cc4)cc3CC(=O)N([C@@H](C)CO)C[C@H]2C)cc1 | -4 | 0.4 | 36
O=c1cc(-c2ccc(O)cc2)oc2c(C3OC(CO)C(O)C(O)C3O)c(O)c(C3OCC(O)C(O)C3O)c(O)c12 (centres undefined) | . | -0.2 | 4
Cc1ccc(S(=O)(=O)Nc2ccc3c(c2)C(=O)N([C@@H](C)CO)C[C@H](C)[C@@H](CN(C)Cc2ccc(Oc4ccccc4)cc2)O3)cc1 | -2 | 0.13 | 110*
COCCOC(=O)N1C(=O)[C@@]2(c3cc(C#CCC(C(=O)OC)C(=O)OC)ccc31)[C@H](c1ccccc1OCCO)N1[C@H](c3ccccc3)[C@H](c3ccccc3)OC(=O)[C@H]1[C@@H]2C(N)=O | . | 0.25 | 407*
C[C@H](CO)N1C[C@H](C)[C@@H](CN(C)Cc2ccc(-c3ccccc3)cc2)Oc2c(NS(=O)(=O)c3cccs3)cccc2C1=O | 2 | 0.27 | 89*
COc1ccc([Si](C)(C)[C@H]2[C@H](CCn3cc(CCO)nn3)O[C@@]3(C(=O)N(Cc4ccc(N5CCC5=O)cc4)c4ccccc43)[C@@H]2C)cc1 | . | -0.057 | 80*
CC(C)(C)Nc1nc(Cl)nc(N(C#N)CN2C(=O)c3ccccc3S2(=O)=O)n1 | . | . | 94*
Cc1nc2ccccn2c1-c1ccnc(SCC(=O)N(c2ccccc2)C2CCCCC2)n1 | . | . | 4
N#Cc1ccc(CSc2nc3ccccc3s2)cc1 | . | . | 18

Compound activity from PubChem BioAssay.
